# Source: PubChem BioAssay
# Some of the results follow. Activity calls are given as the source filed them. Rule as the data show it, unless noted: active = response below about 74% or above about 130%; inactive = in between.
# Tests used:
# [1] = biological target: Regulator of G-protein signaling 16 (Homo sapiens) (UniProt O15492); assay: small molecules altering RGS protein interactions with GNAO1 – biochemical, multiplexed beads, flow cytometry, RGS4/7/8/16/19, primary screen (AID 1504); conditions: multiplexed bead flow cytometry, measured here: RGS16 interaction, at 10 µM;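 also: fluorescently labeled Galpha-o bound to GDP with aluminium fluoride binding biotinylated RGS beads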
# [2] = biological target: Regulator of G-protein signaling 19 (Homo sapiens) (UniProt P49795); assay: as above; conditions: multiplexed bead flow cytometry, measured here: RGS19 interaction, at 10 µM
# [3] = biological target: Regulator of G-protein signaling 7 (Homo sapiens) (UniProt P49802); assay: as above; conditions: multiplexed bead flow cytometry, measured here: RGS7 interaction, at 10 µM
# [4] = biological target: Regulator of G-protein signaling 8 (Homo sapiens) (UniProt P57771); assay: as above; conditions: multiplexed bead flow cytometry, measured here: RGS8 interaction, at 10 µM
# [5] = interference with biotin-avidin bead interaction – biochemical, flow cytometry, bead-based, counter-screen for RGS protein interaction modulators (AID 1783;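 active = inhibition above 50%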;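 also: median green fluorescence of gated singlet beads compared with DMSO control wells; 0% = DMSO wells and 100% = complete loss of bead fluorescence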); conditions: streptavidin beads, fluorescein-biotin binding; at 10 µM, stronger effect = higher value
# [6] = biological target: Guanine nucleotide-binding protein G(o) subunit alpha (Homo sapiens) (UniProt P09471); assay: retest of RGS8-Galphao interaction hits – biochemical, multiplexed bead flow cytometry, single concentration, confirmation (AID 1836; in the data active = binding response below about 72% or above about 130%; inactive = in between;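 also: Galphao activated as GDP AlF4 complex before binding bead RGS8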); conditions: bead-based flow cytometry RGS8-Galphao binding, fluorescence; at 10 µM; actives lie on both sides
# [7] = biological target: Guanine nucleotide-binding protein G(o) subunit alpha (Homo sapiens) (UniProt P09471); assay: retest of RGS7-Galphao interaction hits – biochemical, multiplexed bead flow cytometry, single concentration, confirmation (AID 1837; in the data active = response below about 75% or above about 130%; inactive = in between;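 also: fluorescent Galphao activated with GDP and aluminum fluoride binding bead-coupled RGS7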); conditions: bead-based flow cytometry RGS7-Galphao binding; at 10 µM; actives lie on both sides
# [8] = biological target: Regulator of G-protein signaling 16 (Homo sapiens) + Guanine nucleotide-binding protein G(o) subunit alpha (Homo sapiens) (UniProt O15492+P09471); assay: RGS16 and Galphao interaction regulators – biochemical, single concentration, multiplexed bead flow cytometry, confirmation (AID 1838); conditions: bead-based flow cytometry, at 10 µM, actives lie on both sides;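 also: Galphao activated as the GDP aluminium fluoride complex binding bead-coupled RGS16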
# [9] = biological target: Guanine nucleotide-binding protein G(o) subunit alpha (Homo sapiens) (UniProt P09471); assay: RGS4 and Galphao interaction regulators – biochemical, single concentration, multiplexed bead flow cytometry, confirmation (AID 1840; in the data active = binding response below about 74% or above about 130%; inactive = in between); conditions: at 10 µM, actives lie on both sides
# [10] = biological target: Guanine nucleotide-binding protein G(o) subunit alpha (Homo sapiens) + Regulator of G-protein signaling 19 (Homo sapiens) (UniProt P09471+P49795); assay: RGS19 interaction with Gαo, hit retest – biochemical, single point, multiplexed bead flow cytometry, confirmation (AID 1841; in the data active = response below about 50% or above about 160%; inactive = in between;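 also: 100% = no compound control and 0% = blank background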); conditions: bead-based flow cytometry RGS19-Galphao binding; at 10 µM; actives lie on both sides
# Guanine nucleotide-binding protein G(o) subunit alpha (Homo sapiens) + Regulator of G-protein signaling 19 (Homo sapiens), sequence (P09471 whole entry, looked up): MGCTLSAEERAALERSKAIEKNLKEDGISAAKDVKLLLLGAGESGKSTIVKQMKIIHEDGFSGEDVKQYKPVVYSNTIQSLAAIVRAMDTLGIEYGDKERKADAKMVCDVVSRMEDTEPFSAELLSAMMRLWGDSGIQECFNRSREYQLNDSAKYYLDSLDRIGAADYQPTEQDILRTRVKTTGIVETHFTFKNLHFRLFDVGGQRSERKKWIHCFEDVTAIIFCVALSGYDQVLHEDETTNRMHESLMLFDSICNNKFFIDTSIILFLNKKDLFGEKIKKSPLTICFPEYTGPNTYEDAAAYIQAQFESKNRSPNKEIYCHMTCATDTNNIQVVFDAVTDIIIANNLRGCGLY
# Guanine nucleotide-binding protein G(o) subunit alpha (Homo sapiens) + Regulator of G-protein signaling 19 (Homo sapiens), sequence (P49795 whole entry, looked up): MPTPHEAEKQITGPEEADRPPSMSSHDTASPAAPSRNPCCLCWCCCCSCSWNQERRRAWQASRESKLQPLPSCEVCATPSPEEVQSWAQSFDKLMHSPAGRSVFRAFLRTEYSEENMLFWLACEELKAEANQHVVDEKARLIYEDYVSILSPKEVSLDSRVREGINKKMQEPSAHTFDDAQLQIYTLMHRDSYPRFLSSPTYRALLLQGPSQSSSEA
# Regulator of G-protein signaling 16 (Homo sapiens) + Guanine nucleotide-binding protein G(o) subunit alpha (Homo sapiens), sequence (O15492 whole entry, looked up): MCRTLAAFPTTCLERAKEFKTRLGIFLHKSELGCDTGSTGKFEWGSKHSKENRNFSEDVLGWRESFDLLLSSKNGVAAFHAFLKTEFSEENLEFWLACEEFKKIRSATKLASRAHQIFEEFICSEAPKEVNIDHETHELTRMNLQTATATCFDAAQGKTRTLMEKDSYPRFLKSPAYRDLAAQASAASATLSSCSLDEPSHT
# Regulator of G-protein signaling 16 (Homo sapiens) + Guanine nucleotide-binding protein G(o) subunit alpha (Homo sapiens), sequence (P09471 whole entry, looked up): as the sequence (P09471 whole entry, looked up) above
# Guanine nucleotide-binding protein G(o) subunit alpha (Homo sapiens), sequence (P09471 whole entry, looked up): as above
SMILES,RGS16–Galpha-o binding response [1],RGS19–Galpha-o binding response [2],RGS7–Galpha-o binding response [3],RGS8–Galpha-o binding response [4],inhibition [5],binding response (% of control) [6],response (percent of control binding) [7],response (% of control binding) [8],binding response (% of control) [9],response (percent of control binding) [10]
Cc1c(CN2CCCC(C(=O)c3cccc(Cl)c3)C2)c(=O)n(-c2ccccc2)n1C (stereo not given),97.1%,50.3%,230%,95%,-1.5% (inactive),102% (inactive),106% (inactive),102% (inactive),103% (inactive),104% (inactive)
Oc1ccc(-c2onc3ccc(Cl)cc23)cc1,415%,108%,110%,144%,0% (inactive),92.4% (inactive),89.7% (inactive),91.4% (inactive),89% (inactive),79.4% (inactive)
CCCn1c(C)cc(C(=O)COC(=O)c2c(C)nn(-c3ccccc3)c2C)c1C,-33.9%,99.6%,81.9%,83.8%,1.1% (inactive),105% (inactive),104% (inactive),103% (inactive),104% (inactive),110% (inactive)
O=C(CN1CCOCC1)Nc1ccccc1,297%,103%,112%,145%,2.3% (inactive),97.1% (inactive),92.3% (inactive),94.4% (inactive),97.7% (inactive),97.1% (inactive)
COc1ccc(-c2nn(-c3ccccc3)cc2C(=O)Nc2nccs2)cc1OC,24.6%,172%,102%,75%,-2.4% (inactive),102% (inactive),99.8% (inactive),103% (inactive),101% (inactive),112% (inactive)
Cc1cc(C)nc(/N=C2\NC(=O)CC(C(=O)O)N2c2ccc(Cl)cc2Cl)n1 (stereo not given),99.8%,104%,170%,107%,0.1% (inactive),102% (inactive),101% (inactive),102% (inactive),102% (inactive),101% (inactive)
CC(C)(C)NC(=O)c1cccc(NC(=O)Cc2ccc(Br)cc2)c1,-3.28%,121%,76.6%,70.2%,1% (inactive),103% (inactive),100% (inactive),99.4% (inactive),100% (inactive),115% (inactive)
Cc1ccc(-n2c(SCC(=O)Nc3ncc(Cl)cc3Cl)nc3ccccc32)cc1,13.7%,134%,83.7%,76.9%,1% (inactive),103% (inactive),105% (inactive),103% (inactive),104% (inactive),113% (inactive)
CCN(CC)S(=O)(=O)c1cccc(-c2n[nH]c(=S)n2/N=C/c2ccc(C(=O)OC)cc2)c1,334%,35.5%,133%,124%,-1.2% (inactive),77.7% (inactive),113% (inactive),74% (active),91% (inactive),66.1% (inactive)
NC(=O)Cc1ccc2sc(-c3ccccc3)nc2c1,23.6%,149%,92.4%,84%,-0.3% (inactive),98.7% (inactive),43.6% (active),80% (inactive),55.9% (active),78.6% (inactive)
O=c1[nH]c2ccccc2s1,23%,148%,88.2%,79%,-0.3% (inactive),103% (inactive),102% (inactive),101% (inactive),102% (inactive),99.2% (inactive)
COc1ccc(C(=O)NNc2cc(C)nc(NNC(=O)c3ccc(OC)cc3)n2)cc1,4.94%,167%,72.3%,54%,1.4% (inactive),108% (inactive),115% (inactive),111% (inactive),110% (inactive),107% (inactive)
Fc1cc(F)c2nc(Nc3nc4c(F)cccc4s3)sc2c1,192%,-2.22%,112%,122%,0% (inactive),103% (inactive),103% (inactive),103% (inactive),103% (inactive),107% (inactive)
CCOC(=O)CSc1nc2c(c(=O)n(Cc3ccccc3Cl)c(=O)n2C)n1C,-55.5%,98.5%,88.1%,78.5%,0.8% (inactive),95.8% (inactive),99.8% (inactive),99.1% (inactive),94.7% (inactive),87.7% (inactive)
CC(NC(=O)COC(=O)C1CCN(S(=O)(=O)c2ccccc2C(F)(F)F)CC1)c1ccccc1 (stereo not given),327%,-23.1%,115%,148%,-0.6% (inactive),98.3% (inactive),96.9% (inactive),99.8% (inactive),97.2% (inactive),97.7% (inactive)
CN(C)CCNC(=O)/C(=C/c1cccc([N+](=O)[O-])c1)NC(=O)c1ccccc1,219%,-55.8%,113%,124%,-1.3% (inactive),103% (inactive),105% (inactive),101% (inactive),104% (inactive),91.3% (inactive)
CCCC(=O)N=c1sc2cccc(F)c2n1C,76.5%,14800%,18%,37.2%,–,–,–,–,–,–
CC(C)Cc1nc(Nc2ccc(S(=O)(=O)N3CCCC3)cc2)c2nnn(Cc3ccccc3)c2n1,260%,48.9%,137%,141%,1.3% (inactive),94.8% (inactive),91.8% (inactive),91.9% (inactive),90.6% (inactive),95.9% (inactive)
Cc1ccccc1NC(=S)N(CCCN1CCOCC1)Cc1cccs1,181%,80%,106%,118%,2.8% (inactive),104% (inactive),102% (inactive),104% (inactive),102% (inactive),107% (inactive)
CC(=O)N1CC[n+]2c(-c3ccc([N+](=O)[O-])cc3)csc21,12.8%,114%,102%,63.1%,-0.8% (inactive),80.5% (inactive),67.2% (active),58% (active),66.7% (active),62.5% (inactive)

SMILES,RGS16–Galpha-o binding response [1],RGS19–Galpha-o binding response [2],RGS7–Galpha-o binding response [3],RGS8–Galpha-o binding response [4],inhibition [5],binding response (% of control) [6],response (percent of control binding) [7],response (% of control binding) [8],binding response (% of control) [9],response (percent of control binding) [10]
CCOc1ccccc1NC(=O)c1cc(S(=O)(=O)N2CCC3(CC2)OCCO3)ccc1F,4.15%,139%,15.2%,33%,–,–,–,–,–,–
COc1ccccc1-n1c(-c2cc(-c3ccco3)[nH]n2)n[nH]c1=S,-1.14%,531%,-527%,6.3%,0.5% (inactive),83.6% (inactive),99.5% (inactive),82.6% (inactive),98.3% (inactive),68.6% (inactive)
C=CCn1c(Cn2nnc3ccccc32)nnc1SCC(=O)N/N=C/c1cc(Br)cc(OC)c1O,-35.2%,144%,-19.4%,5.17%,–,–,–,–,–,–
CCn1c(CSCc2c(Cl)cccc2Cl)n[nH]c1=S,46.1%,1140%,-29.3%,55.5%,1.4% (inactive),89% (inactive),89.5% (inactive),88.1% (inactive),94.2% (inactive),83.5% (inactive)
CCC(=O)N1CCC(C(N)=O)(N2CCCCC2)CC1,417%,90.3%,161%,163%,2% (inactive),93.5% (inactive),90.7% (inactive),94.8% (inactive),94.8% (inactive),88.3% (inactive)
NC(=O)CSc1c[nH]c2ccccc12,19.6%,-48.5%,25.2%,27.5%,-1.7% (inactive),104% (inactive),102% (inactive),110% (inactive),106% (inactive),103% (inactive)
O=C(Nc1cccc(F)c1)c1coc(=O)c(Br)c1,100%,108%,45.3%,80.8%,-1.3% (inactive),110% (inactive),105% (inactive),109% (inactive),103% (inactive),118% (inactive)
COc1ccc(-n2c(SCC(=O)OC(C)C)nnc2-c2ccccn2)cc1,242%,103%,101%,134%,-1.2% (inactive),99.1% (inactive),96.9% (inactive),93.3% (inactive),97.2% (inactive),60.1% (inactive)
COC(=O)c1ccccc1OCC(=O)N1CCN(c2ccc(Cl)cc2)CC1,461%,7560%,290%,132%,–,–,–,–,–,–
CN1CCN(C(CNS(=O)(=O)c2cccs2)c2cccnc2)CC1 (stereo not given),-5.62%,168%,-9.98%,10.6%,–,–,–,–,–,–
Oc1ccc(N=Nc2nccs2)c(O)c1,-16.2%,158%,270%,6.26%,-1.7% (inactive),99% (inactive),96.5% (inactive),97.6% (inactive),98.7% (inactive),99.6% (inactive)
CCN(CC)CCOc1ccc2c(c1)C(=NNC(=O)c1ccccn1)c1cc(OCCN(CC)CC)ccc1-2,203%,146%,216%,154%,–,–,–,–,–,–
CCCC1C(c2ccccc2)C(C#N)(C#N)C2(C#N)CC1(N)NC2=O (stereo not given),178%,474%,152%,116%,0.8% (inactive),103% (inactive),105% (inactive),102% (inactive),103% (inactive),105% (inactive)
O=C(CN1CCCCC1)N1c2ccccc2Sc2ccc(C(F)(F)F)cc21,-6.83%,241%,27.5%,22.7%,–,–,–,–,–,–
CCCn1nnnc1NC(=O)COc1ccc(Cl)cc1C,2.27%,-359%,17.1%,11.9%,–,–,–,–,–,–
Cc1ccc(N2C(=O)C3C(c4ccccc4)(C2=O)C3(c2ccccc2)c2ccccc2)cc1 (stereo not given),13.2%,310%,14.4%,23.3%,-0.7% (inactive),91.8% (inactive),60.8% (active),80.2% (inactive),68.2% (active),75.7% (inactive)
Cc1ccc(Cn2ccc(NC(=O)c3cc(C(C)C)on3)n2)cc1,47.2%,-20%,43.9%,55.8%,–,–,–,–,–,–
COc1cccc(C(=O)NCCSc2ccc(Br)cc2)c1,11.1%,1100%,16.5%,20.7%,-0.2% (inactive),103% (inactive),106% (inactive),104% (inactive),104% (inactive),83.7% (inactive)
Cc1cc(C)cc(N(CC(=O)Nc2c(C)n(C)n(-c3ccccc3)c2=O)S(C)(=O)=O)c1,-28.4%,156%,-21.3%,1.54%,-0.5% (inactive),104% (inactive),104% (inactive),108% (inactive),103% (inactive),108% (inactive)
CCOC(=O)C1Sc2[nH]c(=O)sc2C(c2ccc(Cl)cc2)C1C(=O)OCC (stereo not given),-39.2%,128%,-17.7%,7.38%,–,–,–,–,–,–
